According to the supplement of paper PMC12645437, “Orthogonal IMiD-Degron Pairs Induce Selective Protein Degradation in Cells” (ACS Chemical Biology, 2025):
The full ranking holds about 8,300 sequences; the median of “log2 fold change of degron read counts, EGFP-low vs EGFP+ sorted cells (limma voom), compound-induced degradation” is about -1.1, and the highest 2% start at about 3.2. This excerpt belongs to a sample that is enriched for the highest values.

Biological target: T1, CRBN, Q96SW2
T1 chain: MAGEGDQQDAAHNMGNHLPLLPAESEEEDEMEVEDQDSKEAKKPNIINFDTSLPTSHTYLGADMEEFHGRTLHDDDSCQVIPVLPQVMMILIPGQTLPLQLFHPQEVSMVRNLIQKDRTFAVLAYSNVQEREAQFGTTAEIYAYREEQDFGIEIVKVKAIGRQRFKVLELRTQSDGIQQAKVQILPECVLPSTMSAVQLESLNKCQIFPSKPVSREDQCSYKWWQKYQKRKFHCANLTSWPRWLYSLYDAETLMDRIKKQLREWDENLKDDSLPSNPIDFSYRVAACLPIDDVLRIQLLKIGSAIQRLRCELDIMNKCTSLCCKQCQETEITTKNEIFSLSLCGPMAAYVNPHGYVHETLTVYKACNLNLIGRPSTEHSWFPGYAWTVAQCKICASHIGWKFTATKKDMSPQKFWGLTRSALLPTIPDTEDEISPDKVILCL
Assay: log2 fold change of degron read counts, EGFP-low vs EGFP+ sorted cells (limma voom), compound-induced degradation; higher = more compound-induced degradation of the degron-EGFP fusion; degrons are variants of IKZF1/3 zinc finger 2; compound dose not given here
Conditions: Jurkat, 18 h

[1] = compound: compound 19 (5-tert-butyl-thalidomide)
[2] = compound: compound 22 (5-morpholino-thalidomide)
[3] = compound: compound 33 (diphenyl IMiD analogue)
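Also: pooled lentiviral library of zinc finger degron-EGFP fusions in mCherry-positive Jurkat cells, FACS-sorted after compound exposure, with degron abundance counted by next-generation sequencing.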

## FQCPQCGAMFTQKGNLLRHIKL [46F_47Q_49P_50Q_52G_53A_54M_55F_67L_, Q9UKT9]
[1]
  log2 fold change of degron read counts: -1.88
[2]
  log2 fold change of degron read counts: -0.122
[3]
  log2 fold change of degron read counts: 0.828
compound: thalidomide
  log2 fold change of degron read counts: 2.53

## LCCNQCGFMCTQKGNLLRHIKL [46L_47C_49N_50Q_52G_53F_54M_55C_67L_, Q9UKT9]
[1]
  log2 fold change of degron read counts: -1.73
[2]
  log2 fold change of degron read counts: -2.27
[3]
  log2 fold change of degron read counts: -1.57
compound: thalidomide
  log2 fold change of degron read counts: -1.43

## FVCDVCGAVFTQKGNLLRHIKL [46F_47V_49D_50V_52G_53A_54V_55F_67L_, Q9UKT9]
[1]
  log2 fold change of degron read counts: -2.2
[2]
  log2 fold change of degron read counts: -1.22
[3]
  log2 fold change of degron read counts: 0.29
compound: thalidomide
  log2 fold change of degron read counts: -0.895

## FQCNQCGAYFTQKGNLLRHIKL [46F_47Q_49N_50Q_52G_53A_54Y_55F_67L_, Q9UKT9]
[1]
  log2 fold change of degron read counts: -2.89
[2]
  log2 fold change of degron read counts: -2.26
[3]
  log2 fold change of degron read counts: -1.84
compound: thalidomide
  log2 fold change of degron read counts: -0.227

## FTCPQCGAQFTQKGNLLRHIKL [46F_47T_49P_50Q_52G_53A_54Q_55F_67L_, Q9UKT9]
[1]
  log2 fold change of degron read counts: -2.03
[2]
  log2 fold change of degron read counts: 0.309
[3]
  log2 fold change of degron read counts: 1.83
compound: thalidomide
  log2 fold change of degron read counts: 1.07

## LECPICGFGCTQKGNLLRHIKL [46L_47E_49P_50I_52G_53F_54G_55C_67L_, Q9UKT9]
[1]
  log2 fold change of degron read counts: 0.698
[2]
  log2 fold change of degron read counts: -0.66
[3]
  log2 fold change of degron read counts: 1.1
compound: thalidomide
  log2 fold change of degron read counts: 2.27

## FNCNQCGHVFTQKGNLLRHIKL [46F_47N_49N_50Q_52G_53H_54V_55F_67L_, Q9UKT9]
[1]
  log2 fold change of degron read counts: -2.33
[2]
  log2 fold change of degron read counts: -2.54
[3]
  log2 fold change of degron read counts: -2.77
compound: thalidomide
  log2 fold change of degron read counts: -2.34

## FECPICGHPFTQKGNLLRHIKL [46F_47E_49P_50I_52G_53H_54P_55F_67L_, Q9UKT9]
[1]
  log2 fold change of degron read counts: -2.51
[2]
  log2 fold change of degron read counts: -2.54
[3]
  log2 fold change of degron read counts: -0.989
compound: thalidomide
  log2 fold change of degron read counts: -0.173

## FFCPICGHGFTQKGNLLRHIKL [46F_47F_49P_50I_52G_53H_54G_55F_67L_, Q9UKT9]
[1]
  log2 fold change of degron read counts: -1.02
[2]
  log2 fold change of degron read counts: -1.29
[3]
  log2 fold change of degron read counts: -0.968
compound: thalidomide
  log2 fold change of degron read counts: -1.48

## FECEICGAPFTQKGNLLRHIKL [46F_47E_49E_50I_52G_53A_54P_55F_67L_, Q9UKT9]
[1]
  log2 fold change of degron read counts: 2.7
[2]
  log2 fold change of degron read counts: -0.51
[3]
  log2 fold change of degron read counts: 1.41
compound: thalidomide
  log2 fold change of degron read counts: 2.07

## FDCEICGAPFTQKGNLLRHIKL [46F_47D_49E_50I_52G_53A_54P_55F_67L_, Q9UKT9]
[1]
  log2 fold change of degron read counts: 2.21
[2]
  log2 fold change of degron read counts: 0.891
[3]
  log2 fold change of degron read counts: -0.242
compound: thalidomide
  log2 fold change of degron read counts: 0.789

## FRCEICGAPFTQKGNLLRHIKL [46F_47R_49E_50I_52G_53A_54P_55F_67L_, Q9UKT9]
[1]
  log2 fold change of degron read counts: 3.62
[2]
  log2 fold change of degron read counts: 3.98
[3]
  log2 fold change of degron read counts: 3.31
compound: thalidomide
  log2 fold change of degron read counts: 3.58

## FHCEICGAPFTQKGNLLRHIKL [46F_47H_49E_50I_52G_53A_54P_55F_67L_, Q9UKT9]
[1]
  log2 fold change of degron read counts: 4
[2]
  log2 fold change of degron read counts: 3.46
[3]
  log2 fold change of degron read counts: 2.38
compound: thalidomide
  log2 fold change of degron read counts: 1.9

## FHCEICGADFTQKGNLLRHIKL [46F_47H_49E_50I_52G_53A_54D_55F_67L_, Q9UKT9]
[1]
  log2 fold change of degron read counts: -1.38
[2]
  log2 fold change of degron read counts: -3.23
[3]
  log2 fold change of degron read counts: -1.06
compound: thalidomide
  log2 fold change of degron read counts: -2.34

## FTCEICGAPFTQKGNLLRHIKL [46F_47T_49E_50I_52G_53A_54P_55F_67L_, Q9UKT9]
[1]
  log2 fold change of degron read counts: 2.99
[2]
  log2 fold change of degron read counts: 3.21
[3]
  log2 fold change of degron read counts: 2.47
compound: thalidomide
  log2 fold change of degron read counts: 3.17

## FACEICGAPFTQKGNLLRHIKL [46F_47A_49E_50I_52G_53A_54P_55F_67L_, Q9UKT9]
[1]
  log2 fold change of degron read counts: 3.6
[2]
  log2 fold change of degron read counts: 2.51
[3]
  log2 fold change of degron read counts: 0.463
compound: thalidomide
  log2 fold change of degron read counts: 1.72

## FHCEICGAFFTQKGNLLRHIKL [46F_47H_49E_50I_52G_53A_54F_55F_67L_, Q9UKT9]
[1]
  log2 fold change of degron read counts: 0.885
[2]
  log2 fold change of degron read counts: -0.276
[3]
  log2 fold change of degron read counts: 0.198
compound: thalidomide
  log2 fold change of degron read counts: -1.2

## FLCEICGAPFTQKGNLLRHIKL [46F_47L_49E_50I_52G_53A_54P_55F_67L_, Q9UKT9]
[1]
  log2 fold change of degron read counts: 2.96
[2]
  log2 fold change of degron read counts: 2.82
[3]
  log2 fold change of degron read counts: 2.69
compound: thalidomide
  log2 fold change of degron read counts: 3.17

## FLCEQCGAMFTQKGNLLRHIKL [46F_47L_49E_50Q_52G_53A_54M_55F_67L_, Q9UKT9]
[1]
  log2 fold change of degron read counts: -2.2
[2]
  log2 fold change of degron read counts: -2.48
[3]
  log2 fold change of degron read counts: -0.823
compound: thalidomide
  log2 fold change of degron read counts: -1.31

## FECDICGAIFTQKGNLLRHIKL [46F_47E_49D_50I_52G_53A_54I_55F_67L_, Q9UKT9]
[1]
  log2 fold change of degron read counts: -1.92
[2]
  log2 fold change of degron read counts: -1.75
[3]
  log2 fold change of degron read counts: -0.965
compound: thalidomide
  log2 fold change of degron read counts: 0.171

## FQCNQCGAFFTQKGNLLRHIKL [46F_47Q_49N_50Q_52G_53A_54F_55F_67L_, Q9UKT9]
[1]
  log2 fold change of degron read counts: -2.56
[2]
  log2 fold change of degron read counts: -2.44
[3]
  log2 fold change of degron read counts: -1.62
compound: thalidomide
  log2 fold change of degron read counts: -1.28

## FICEQCGANFTQKGNLLRHIKL [46F_47I_49E_50Q_52G_53A_54N_55F_67L_, Q9UKT9]
[1]
  log2 fold change of degron read counts: -2.09
[2]
  log2 fold change of degron read counts: -0.316
[3]
  log2 fold change of degron read counts: 0.362
compound: thalidomide
  log2 fold change of degron read counts: 0.322

## FRCNICGASFTQKGNLLRHIKL [46F_47R_49N_50I_52G_53A_54S_55F_67L_, Q9UKT9]
[1]
  log2 fold change of degron read counts: 0.331
[2]
  log2 fold change of degron read counts: 0.291
[3]
  log2 fold change of degron read counts: 0.894
compound: thalidomide
  log2 fold change of degron read counts: 0.839

## FRCDICGARFTQKGNLLRHIKL [46F_47R_49D_50I_52G_53A_54R_55F_67L_, Q9UKT9]
[1]
  log2 fold change of degron read counts: -1.84
[2]
  log2 fold change of degron read counts: -2.03
[3]
  log2 fold change of degron read counts: -1.21
compound: thalidomide
  log2 fold change of degron read counts: -0.575

## FYCDICGARFTQKGNLLRHIKL [46F_47Y_49D_50I_52G_53A_54R_55F_67L_, Q9UKT9]
[1]
  log2 fold change of degron read counts: 3.31
[2]
  log2 fold change of degron read counts: 3.35
[3]
  log2 fold change of degron read counts: 0.716
compound: thalidomide
  log2 fold change of degron read counts: -0.312

## FDCDICGARFTQKGNLLRHIKL [46F_47D_49D_50I_52G_53A_54R_55F_67L_, Q9UKT9]
[1]
  log2 fold change of degron read counts: 1.85
[2]
  log2 fold change of degron read counts: 0.0154
[3]
  log2 fold change of degron read counts: -1.13
compound: thalidomide
  log2 fold change of degron read counts: -0.0241

## FGCDICGARFTQKGNLLRHIKL [46F_47G_49D_50I_52G_53A_54R_55F_67L_, Q9UKT9]
[1]
  log2 fold change of degron read counts: 2.15
[2]
  log2 fold change of degron read counts: 0.817
[3]
  log2 fold change of degron read counts: -1.24
compound: thalidomide
  log2 fold change of degron read counts: 0.195

## FFCDICGARFTQKGNLLRHIKL [46F_47F_49D_50I_52G_53A_54R_55F_67L_, Q9UKT9]
[1]
  log2 fold change of degron read counts: 3.58
[2]
  log2 fold change of degron read counts: 3.35
[3]
  log2 fold change of degron read counts: 0.994
compound: thalidomide
  log2 fold change of degron read counts: 0.0481

## FVCDICGARFTQKGNLLRHIKL [46F_47V_49D_50I_52G_53A_54R_55F_67L_, Q9UKT9]
[1]
  log2 fold change of degron read counts: 0.23
[2]
  log2 fold change of degron read counts: 1.75
[3]
  log2 fold change of degron read counts: -0.304
compound: thalidomide
  log2 fold change of degron read counts: 1.47

## FTCDICGARFTQKGNLLRHIKL [46F_47T_49D_50I_52G_53A_54R_55F_67L_, Q9UKT9]
[1]
  log2 fold change of degron read counts: 1.44
[2]
  log2 fold change of degron read counts: 2.55
[3]
  log2 fold change of degron read counts: 0.655
compound: thalidomide
  log2 fold change of degron read counts: 1.76

## FACDICGARFTQKGNLLRHIKL [46F_47A_49D_50I_52G_53A_54R_55F_67L_, Q9UKT9]
[1]
  log2 fold change of degron read counts: 3.46
[2]
  log2 fold change of degron read counts: 1.91
[3]
  log2 fold change of degron read counts: -1.69
compound: thalidomide
  log2 fold change of degron read counts: -0.979

## FWCDICGARFTQKGNLLRHIKL [46F_47W_49D_50I_52G_53A_54R_55F_67L_, Q9UKT9]
[1]
  log2 fold change of degron read counts: 3.15
[2]
  log2 fold change of degron read counts: 3.82
[3]
  log2 fold change of degron read counts: 0.741
compound: thalidomide
  log2 fold change of degron read counts: 0.265

## FLCDICGARFTQKGNLLRHIKL [46F_47L_49D_50I_52G_53A_54R_55F_67L_, Q9UKT9]
[1]
  log2 fold change of degron read counts: -0.594
[2]
  log2 fold change of degron read counts: -2.06
[3]
  log2 fold change of degron read counts: -0.802
compound: thalidomide
  log2 fold change of degron read counts: 0.425

## FQCDICGARFTQKGNLLRHIKL [46F_47Q_49D_50I_52G_53A_54R_55F_67L_, Q9UKT9]
[1]
  log2 fold change of degron read counts: -1.01
[2]
  log2 fold change of degron read counts: 1.3
[3]
  log2 fold change of degron read counts: 0.0735
compound: thalidomide
  log2 fold change of degron read counts: 3.03

## FCCDICGARFTQKGNLLRHIKL [46F_47C_49D_50I_52G_53A_54R_55F_67L_, Q9UKT9]
[1]
  log2 fold change of degron read counts: 2.34
[2]
  log2 fold change of degron read counts: 2.23
[3]
  log2 fold change of degron read counts: 0.356
compound: thalidomide
  log2 fold change of degron read counts: 1.57
